The panel holds about 83,000 compounds, 20% with a hit somewhere; the sample as a whole holds those more often.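 Compound tested at a single concentration for 48 hours in 96-well plates; a percent growth value below 10 was scored as active.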 Values without a mark were called inactive. Calls of active or inactive are those of the source.
Each molecule was assayed on SK-OV-3 ovarian (assay: NCI-60 one-dose screen, 48 h (100 = growth as untreated, 0 = no growth, -100 = all killed)). Conditions: 10 µM unless noted.

Compared with O=C1CC(=NCC(=O)n2c(-c3ccccc3)nc3ccccc32)NN1, O=C(O)c1ccc(N=CC(=O)c2ccc(-c3ccccc3)cc2)cc1 is higher in growth: 84.8% for the first, 110% for the second.

First: CC(C)(O)c1cn(CCCCN2C(=O)C(=O)c3ccccc32)nn1
Second: COc1cccc(-c2nn(C(C)(C)C)cc2-c2ccnc(NCCCNS(=O)(=O)c3ccc(C)cc3)c2)c1
The growth of the first is lower: 95.7% for the first, 113% for the second.

Going from COc1ccc(/C=C/C(=O)c2ccc(O)c(CN3CCN(c4cc5c(cc4F)c(=O)c(C(=O)O)cn5C4CC4)CC3)c2)cc1 to O=C(/C=C/c1cccc(Cl)c1)c1ccc(O)c(CN2CCN(c3cc4c(cc3F)c(=O)c(C(=O)O)cn4C3CC3)CC2)c1, the growth rises from 46.5% to 79.8%.

Compared with O=S(=O)(Nc1ccc(OC(F)F)cc1)c1ccc(-c2cnc(C3CC3)o2)cc1, N#Cc1c(-c2ccc(Cl)cc2)nc(N/N=C/c2cccc(Br)c2)nc1N1CCOCC1 is higher in growth: 83.4% for the first, 109% for the second.

First: N#C/C(=C\c1ccc(-c2cc(C(F)(F)F)ccc2Cl)o1)c1nc(-c2ccco2)cs1
Second: CSc1nc(NCc2ccccc2)c(C#N)c(-c2cccc([N+](=O)[O-])c2)n1
The growth of the first is higher: 100% for the first, 97.1% for the second.

Compared with CC(C)n1c(/C=C/[C@@H](O)C[C@@H](O)CC(=O)O)c(-c2ccc(F)cc2)c2ccccc21, Cn1c(=O)c2c(nc3n(-c4ccc(Cl)cc4Cl)c(Sc4nc(-c5ccccc5)c(C#N)c(=O)[nH]4)cn23)n(C)c1=O is lower in growth: 72.6% for the first, 39.7% for the second.

First: COc1ccc(-c2nc3ccc(-c4nc5ccc(N6CCN(c7ccncc7)CC6)cc5[nH]4)cc3[nH]2)cc1OC
Second: CC1(C)CC[C@]2(C(=O)Nc3ccccn3)CC[C@]3(C)C(=CC[C@@H]4[C@@]5(C)C/C(=C/c6cccnc6)C(=O)C(C)(C)[C@@H]5CC[C@]43C)[C@H]2C1
The growth of the first is lower: 73.6% for the first, 74% for the second.

Compared with COC(=O)[C@]12CCC(C)(C)C[C@H]1[C@H]1C(=O)C[C@@H]3[C@@]4(C)c5c([nH]c6ccccc6c5=O)C(C)(C)[C@@H]4CC[C@@]3(C)[C@]1(C)CC2, CC1=CC(=NN=c2cc(C)n([O-])c(C)c2)C=C(C)[N+]1=O is higher in growth: 86.4% for the first, 111% for the second.

In the case of CCC(=O)c1ccc(Cl)s1, the growth is reported as 114%.

CCCCCCCCCCCCC[N+](C)(C)Cc1ccccc1 was tested, and the growth was 4.31% (active).

What follows are molecules tested on IGROV1 ovarian in the same assay as above. Conditions: 10 µM unless noted.

First: COc1cccc(-c2nc3sccn3c2-c2ccnc(NCCCNS(=O)(=O)c3c(Cl)cccc3Cl)c2)c1
Second: COc1cccc(-c2nn(C(C)(C)C)cc2-c2ccnc(NCCCNS(=O)(=O)c3ccc(C)cc3)c2)c1
The growth of the first is lower: 72.1% for the first, 111% for the second.

Compared with CC1=NN(c2nc(-c3ccc(Cl)cc3)c(C#N)c(N3CCOCC3)n2)C(=O)C1, N#Cc1c(-c2ccc(Cl)cc2)nc(N/N=C/c2cccc(Br)c2)nc1N1CCOCC1 is higher in growth: 81% for the first, 83.6% for the second.

Going from Cc1nc2c3c(-c4ccccc4)c(-c4ccccc4)oc3ncn2n1 to O=C1CC(=NCC(=O)n2c(-c3ccccc3)nc3ccccc32)NN1, the growth falls from 94.7% to 77.2%.

First: C=CC(=O)Nc1cccc(-c2nc(SC)nc(NCc3ccccc3)c2C#N)c1
Second: CSc1nc(NCc2ccccc2)c(C#N)c(-c2cccc([N+](=O)[O-])c2)n1
The growth of the first is lower: 57.3% for the first, 99.9% for the second.

Going from N#Cc1c(N)n(CCNC(=O)c2ccccc2)c2nc3ccccc3nc12 to CC(C)c1c(C(=O)c2ccccc2)c(-c2ccccc2)c(-c2ccc(F)cc2)n1CC[C@@H](O)C[C@@H](O)CC(=O)O, the growth falls from 76.3% to 39.5%.

Compared with C=C(C)[C@@H]1CC[C@]2(C(=O)OC)CC[C@]3(C)[C@H](CC[C@@H]4[C@@]5(C)C/C(=C/c6cccc(I)c6)C(=O)C(C)(C)[C@@H]5CC[C@]43C)[C@@H]12, CC1(C)CC[C@]2(C(=O)Nc3ccccn3)CC[C@]3(C)C(=CC[C@@H]4[C@@]5(C)C/C(=C/c6cccnc6)C(=O)C(C)(C)[C@@H]5CC[C@]43C)[C@H]2C1 is lower in growth: 103% for the first, 52.8% for the second.

First: Cc1c(/C=C/[N+](=O)[O-])ccc2c1[nH]c1ccccc12
Second: CC(C)n1c(/C=C/[C@@H](O)C[C@@H](O)CC(=O)O)c(-c2ccc(F)cc2)c2ccccc21
The growth of the first is higher: 101% for the first, 34.3% for the second.

First: COc1cc(/C=C/c2cc(O)c3cc(C(C)=O)c(=O)oc3c2)cc2c1O[C@]1(C)CC[C@@H](O)C(C)(C)[C@H]1C2
Second: COc1cc(/C=C/C(=O)c2ccc(O)c(CN3CCN(c4cc5c(cc4F)c(=O)c(C(=O)O)cn5C4CC4)CC3)c2)cc(OC)c1OC
The growth of the first is lower: 53.1% for the first, 55% for the second.

Going from CCCOc1ccc2nc(NC(=O)OC)[nH]c2c1 to CCCN1CCN(c2ccc3nc(-c4ccc5nc(-c6ccc(OCC)cc6)[nH]c5c4)[nH]c3c2)CC1, the growth rises from 36.9% to 52.1%.

First: C=CCSSc1ncnc2c1ncn2C1OC(CO)C(O)C1O (configuration not stated)
Second: Nc1nc2ncc(CCNc3ccc(C(=O)O)cc3)nc2c(=O)[nH]1
The growth of the first is lower: 34.9% for the first, 113% for the second.

Going from COc1cc2nc(N3CCCC3)nc(NCc3ccccc3)c2cc1OC to COc1cc2nc(N3CCCC3)nc(Nc3ccccc3)c2cc1OC, the growth falls from 90.4% to 23.3%.

Going from CC[C@H]1OC(=O)[C@H](C)[C@@H](O[C@H]2C[C@@](C)(OC)[C@@H](O)[C@H](C)O2)[C@H](C)[C@@H](O[C@@H]2O[C@H](C)C[C@H](N(C)C)[C@H]2O)[C@](C)(O)C[C@H](C)CN(C)[C@H](C)[C@@H](O)[C@]1(C)O to COC(=O)[C@]12CCC(C)(C)C[C@H]1[C@H]1C(=O)C[C@@H]3[C@@]4(C)c5c([nH]c6ccccc6c5=O)C(C)(C)[C@@H]4CC[C@@]3(C)[C@]1(C)CC2, the growth falls from 98.3% to 94.5%.

First: CSc1nc(NCCN2CCOCC2)c(C#N)c(-c2cccc([N+](=O)[O-])c2)n1
Second: COc1ccc(Nc2nc(SC)nc(-c3cccc([N+](=O)[O-])c3)c2C#N)cc1
The growth of the first is higher: 94.9% for the first, 72.3% for the second.

Going from N#CCCN=Nc1c(O)[nH]c2ccc([N+](=O)[O-])cc12 to CC1=CC(=NN=c2cc(C)n([O-])c(C)c2)C=C(C)[N+]1=O, the growth falls from 99.6% to 89.2%.

Compared with CC[C@@H]1O[C@H](O[C@@H](c2cnc[nH]2)[C@H](NC(=O)c2nc([C@H](CC(N)=O)NC[C@@H](N)C(N)=O)nc(N)c2C)C(=O)N[C@H](C)[C@H](O)[C@H](C)C(=O)N[C@@H](C(=O)NCCc2nc(-c3nc(C(=O)NCCCCN=C(N)N)cs3)cs2)[C@@H](C)O)[C@H](O[C@@H]2O[C@H](CO)[C@H](O)[C@H](OC(N)=O)[C@@H]2O)[C@H](C)[C@@H]1C, CC(C)(O)c1cn(CCCCN2C(=O)C(=O)c3ccccc32)nn1 is higher in growth: 45.5% for the first, 102% for the second.

Going from COc1ccc(/C=C/C(=O)c2ccc(O)c(CN3CCN(c4cc5c(cc4F)c(=O)c(C(=O)O)cn5C4CC4)CC3)c2)cc1 to O=C(/C=C/c1cccc(Cl)c1)c1ccc(O)c(CN2CCN(c3cc4c(cc3F)c(=O)c(C(=O)O)cn4C3CC3)CC2)c1, the growth rises from 33.8% to 48%.

First: O=S(=O)(Nc1ccc(OC(F)F)cc1)c1ccc(-c2cnc(C3CC3)o2)cc1
Second: O=C(O)c1ccc(N=CC(=O)c2ccc(-c3ccccc3)cc2)cc1
The growth of the first is lower: 64.8% for the first, 102% for the second.

Going from N#C/C(=C\c1ccc(-c2cc(C(F)(F)F)ccc2Cl)o1)c1nc(-c2ccco2)cs1 to Cn1c(=O)c2c(nc3n(-c4ccc(Cl)cc4Cl)c(Sc4nc(-c5ccccc5)c(C#N)c(=O)[nH]4)cn23)n(C)c1=O, the growth falls from 104% to 55.6%.

Going from COc1ccc(-c2nc3ccc(-c4nc5ccc(N6CCN(c7ccncc7)CC6)cc5[nH]4)cc3[nH]2)cc1OC to CCC(=O)c1ccc(Cl)s1, the growth rises from 65.2% to 118%.

CCCCCCCCCCCCC[N+](C)(C)Cc1ccccc1 was tested, and the growth was -49.9% (active).
